Among the data in PubChem BioAssay AID488969 (Vanderbilt High Throughput Screening Facility, 2010) are z-score values, retold here.

Whole data set: some 110,000 compounds, median “z-score” near -0.1, cut for the highest 2% near 2. For the sample, the highest values were picked, then their nearest neighbours and some compounds at random. Active and inactive are the calls of the source.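 The calls were made as follows: active = z-score in the third read window above 3 or below -3; inactive = the rest.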

Metabotropic glutamate receptor 8 (Rattus norvegicus), sequence (P70579 whole entry, looked up): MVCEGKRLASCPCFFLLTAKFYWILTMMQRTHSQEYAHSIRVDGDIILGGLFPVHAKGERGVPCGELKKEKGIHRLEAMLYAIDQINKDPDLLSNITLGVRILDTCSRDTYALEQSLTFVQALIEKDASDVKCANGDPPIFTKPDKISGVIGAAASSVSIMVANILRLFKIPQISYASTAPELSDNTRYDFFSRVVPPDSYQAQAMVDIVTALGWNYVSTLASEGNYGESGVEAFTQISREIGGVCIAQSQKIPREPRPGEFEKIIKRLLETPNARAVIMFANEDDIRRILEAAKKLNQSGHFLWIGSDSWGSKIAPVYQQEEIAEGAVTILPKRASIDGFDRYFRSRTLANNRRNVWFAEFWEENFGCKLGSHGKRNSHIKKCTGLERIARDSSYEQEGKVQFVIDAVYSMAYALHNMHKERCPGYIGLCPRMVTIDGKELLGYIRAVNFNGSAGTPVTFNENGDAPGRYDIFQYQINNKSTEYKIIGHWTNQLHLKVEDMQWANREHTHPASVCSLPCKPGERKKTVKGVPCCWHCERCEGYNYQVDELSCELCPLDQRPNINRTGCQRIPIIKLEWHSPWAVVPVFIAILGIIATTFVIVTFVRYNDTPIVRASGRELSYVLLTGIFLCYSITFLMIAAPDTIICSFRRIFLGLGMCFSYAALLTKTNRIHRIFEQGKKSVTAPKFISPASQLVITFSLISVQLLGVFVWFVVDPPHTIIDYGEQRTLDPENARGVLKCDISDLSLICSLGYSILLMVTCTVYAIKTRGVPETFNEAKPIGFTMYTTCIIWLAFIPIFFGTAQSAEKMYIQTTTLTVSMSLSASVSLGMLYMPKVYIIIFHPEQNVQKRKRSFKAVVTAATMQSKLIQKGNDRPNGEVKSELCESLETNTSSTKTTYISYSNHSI

This experiment has as its target Metabotropic glutamate receptor 8 (Rattus norvegicus) (UniProt P70579). Kind of experiment: rat mGluR8 modulators via GIRK flux, primary screen, cell-based, thallium flux, HTS (AID 488969). The conditions noted are these: HEK293 rat mGluR8, GIRK (G protein-gated inwardly rectifying potassium channel) thallium flux, FluoZin2; at 10 µM; stronger effect = higher value; submaximal glutamate (EC20) added with thallium.
Consider `COc1ccc(C(CC(=O)O)NC(=O)c2sc3ccccc3c2Cl)cc1` (centres undefined), for which the z-score is -0.476.

`CCCn1nnnc1NC(=O)c1cc(Cl)ccc1Cl` had a z-score of 0.462.

On to `N=c1c2c3c(sc2ncn1CCCO)CCCC3`, for which the z-score is -0.123.

`CN(CCNC(=O)c1cc2c(=O)n(C)c3ccccc3c2n1C)Cc1ccccc1`: the z-score is 2.77.

Consider `N#Cc1cc2cc3c(cc2nc1N1CCOCC1)OCO3`, for which the z-score came to -0.918.

Consider `COc1cc2cc(C#N)c(SCC(=O)N3CCOCC3)nc2cc1OC`, for which the z-score was 0.593.

`CCOC(=O)C(NC(=O)NCc1ccc(OC)cc1)(OCC)C(F)(F)F` (centres undefined): the z-score worked out at -0.306.

With `CCOC(=O)c1c(NS(=O)(=O)Cc2ccccc2)sc2c1CCCC2`, the z-score was 17.1 (active).

Regarding `CCOc1ccccc1N1CCN(C(=O)c2ccccc2)CC1`, the z-score was -1.51.

As to `CCOC(=O)c1ccccc1NC(=O)c1cn(-c2ccc(OC)cc2)c(=O)c2ccccc12`, the z-score stood at -0.291.

As for `CC(C)(C)NC(=O)c1cc(Cl)ccc1[N+](=O)[O-]`, the z-score came out at -0.172.

Turning to `CCN(CC)c1ccc(C(=O)O)cc1`, the z-score is -0.133.

For the compound `Cn1ccnc1SCC(=O)Nc1ccc2nc(SCC(=O)NC3CC3)sc2c1`, the z-score was -0.00819.

Regarding `CCNC(=S)NN=C1CCC(C(C)(C)C)CC1` (centres undefined), the z-score was 0.883.

In the case of `Cc1ccc(CNCCC2=CCCCC2)cc1`, the z-score is 2.07.

In the case of `CC1CC(C)CN(CC(=O)Nc2ccc3c(c2)OCCO3)C1` (centres undefined), the z-score is -0.603.

In the case of `O=C(NC(=S)Nn1cnc2c(cnn2-c2ccccc2)c1=O)c1ccc(Cl)cc1`, the z-score came out at 0.0584.

For the compound `N#CCCN(C(=O)CSc1nc(-c2ccccc2)cn1N)c1ccc(F)cc1`, the z-score was determined as -0.2.

Take `CCn1nc(NC(=O)c2ccccn2)c2cc3cc(C)ccc3nc21`: the z-score is -0.417.

Regarding `O=C(OCC(=O)N1CCc2ccccc21)c1cccc(S(=O)(=O)N2CCCc3ccccc32)c1`, the z-score was -0.134.

Regarding `Fc1ccc(-c2cc(-c3nnc4n3CCCCC4)c3ccccc3n2)cc1`, the z-score is -0.316.

As to `Cc1cccc(N2CCN(C(=O)Cn3cnc4c3c(=O)n(C)c(=O)n4C)CC2)c1C`, the z-score stood at -0.973.

For the compound `Cc1ccccc1N1CCN(C(=O)CCN2C(=O)c3ccccc3C2=O)CC1`, the z-score is -0.36.

As to `COc1ccc(CN(C)CC(=O)NC(=O)NCc2ccccc2)cc1OC`, the z-score was 5.52 (active).

For the compound `COc1ccc(CCN(Cc2cccs2)S(=O)(=O)c2ccc(S(=O)(=O)N3CCC(C)CC3)cc2)cc1OC`, the z-score was -0.101.

Take `Cc1cc2occ(CC(=O)NC3CCCc4ccccc43)c2cc1C` (centres undefined): the z-score is 0.0042.

In turn, `COc1cc(OC)cc(-c2nnc(SCC(=O)N3CCCC3)o2)c1` displayed a z-score of -0.103.

In the case of `CNC(=S)N/N=C(\C)c1ccc(C(C)(C)C)cc1`, the z-score turned out to be 2.03.

Regarding `O=C(c1ccc2snnc2c1)N1CCN(c2ccccn2)CC1`, the z-score came out at -0.329.

Consider `Cc1ccc(C2C(/C=C3/SC(=S)NC3=O)=C(c3cccs3)Oc3ccccc32)cc1` (centres undefined), for which the z-score was determined as 2.55.

Compound `FC(F)(F)c1ccccc1NC(=S)N1CCN(c2ncccn2)CC1` showed a z-score of -0.0651.

In the case of `COc1cccc(NS(=O)(=O)c2ccc(NC(C)=O)cc2)c1`, the z-score is -0.261.

Consider `CC(NS(=O)(=O)c1ccc(CCC(=O)NCc2cccnc2)cc1)c1ccccc1` (centres undefined), for which the z-score was 0.0386.

Take `Cc1ccccc1-c1nc(CN2CCC(C(=O)NCCCN3CCCC3)CC2)c(C)o1`: the z-score turned out to be 2.76.

As to `COc1ccccc1Nc1nnc(SCC(=O)NC(=O)Nc2ccc3c(c2)OCCO3)s1`, the z-score is -0.138.

Consider `S=c1[nH]nc(-c2cc(-c3ccco3)[nH]n2)n1-c1ccccc1`, for which the z-score was -0.141.

As to `OCCN(CCO)CC(O)COCCC12CC3CC(CC(C3)C1)C2` (centres undefined), the z-score is 0.239.

For the compound `C/C(=N\NC(=O)c1csc(C)c1C)c1ccc(Cl)s1`, the z-score was 3.54 (active).

`CNC(=O)c1ccc(-n2nc(C)cc2-c2ccccc2)cc1`: the z-score was determined as -0.167.

As to `Cc1noc(C)c1C(=O)N1CCN(C(=O)c2sc3cc(Cl)ccc3c2Cl)CC1`, the z-score worked out at -0.676.

For `O=C(Nc1cc(C(F)(F)F)ccc1N1CCOCC1)c1cccs1`, the z-score is 1.15.

As for `CCCCC(=O)Nc1ncc2c(n1)CC(C)(C)CC2=O`, the z-score was 6.64 (active).

Compound `Cc1cccc(-n2c(C)nc3sccc3c2=O)c1` yielded a z-score of 1.99.

With `CCCCCC(=O)Nc1c(-c2ccc(OC)cc2)c(=O)c2ccccc2n1C`, the z-score is 0.109.

For the compound `O=C(CSc1n[nH]c(-c2cccnc2)n1)Nc1ccccc1`, the z-score was -0.272.

As for `COc1cccc(C(=O)NC(C)c2ccc(Br)cc2)c1` (centres undefined), the z-score is -0.143.

With `COCc1nnc(NC(=O)c2ccc(S(=O)(=O)N3CCCCCC3)cc2)o1`, the z-score came out at -0.164.

Turning to `CCn1c(SCC(=O)NCCc2ccc(Cl)cc2)nnc1-c1cccs1`, the z-score was -0.84.

As to `CCOC(=O)CSc1nc2cc(C(=O)NCc3ccco3)ccc2c(=O)n1C1CCCCC1`, the z-score was 0.724.

As for `O=C(NNC(=O)c1cccs1)c1ccc(Br)o1`, the z-score is -0.207.

Take `O=C(c1ccccc1)N1CCc2ccccc21`: the z-score was 0.518.

Turning to `O=C1c2ccccc2C(=O)N1CNc1ccccc1`, the z-score was 0.141.

For the compound `CC(C)(C)C(=O)NC(=S)NNC(=O)c1sc2ccccc2c1Cl`, the z-score was 13.7 (active).

On to `CSc1nnc(C2CCCN2)n1C` (centres undefined), for which the z-score was 0.383.

Consider `O=c1c2cc3c(cc2[nH]c(=S)n1Cc1ccco1)OCO3`, for which the z-score was 2.77.

Regarding `CC(C)(C)c1ccc(S(=O)(=O)NC(Cc2ccccc2)C(=O)O)cc1` (centres undefined), the z-score is 0.161.

For `CCOC(=O)C1=C(C)NC(=O)NC1c1ccc(Br)o1` (centres undefined), the z-score amounted to 2.92.

For the compound `Cc1cc(C(=O)NNC(=S)NC(C)c2ccccc2)cs1` (centres undefined), the z-score was -0.281.

In the case of `COC(=O)c1cccc(NC(=S)Nc2cccc(Cl)c2C)c1`, the z-score stood at 0.445.
